Compound activity as filed in PubChem.
The list is not random: actives were taken first. Their share in the collection is about 4.4%.
12-hLO inh: inhibitors of human 12-lipoxygenase (ALOX12) | 0.12% of 150,000 active | P18054 | Potency, µM (doses to about 57.1 µM), for the others: top-dose activity change, negative = inhibition, hits mostly inhibitors | purified 12-hLO, xylenol orange hydroperoxide absorbance | AID 1452; note: nearly all actives have a fitted effect of over 55% in size
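150 nM 12hLO, 25 mM Hepes pH 7.0 + 0.01% Triton X-100; cpd preinc 15 min RT; 40 uM arachidonic acid, 30 min RT; Fe-XO 30 min; A573/A405 ratio as read-out.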
p53ts 32C tox: p53ts cell cytotoxicity, permissive temperature. H1299-p53A138V at 32C, ATP luminescence viability, 24 h. Potency, µM (series often up to 46.1 µM), without a hit: at the top dose activity change, negative = cytotoxicity, actives largely listed as cytotoxic. 0.93% of 130,000 active. AID 924;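 note: 0% = DMSO and -100% = full killing by reference compound; nearly all actives have a fitted effect of over 55% in size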
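Viability by ATPlite luminescence after 24 h compound treatment (up to 46 uM) at the permissive 32C. Cells are H1299 carrying p53 A138V. Scale runs from DMSO basal to 100 uM tamoxifen as full kill; AC50 from Hill fits.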
p53ts 39C kill: p53ts cell cytotoxicity, nonpermissive temperature. Potency, µM (titrated, usually from 46.1 µM), for inactives: at the highest dose activity change, negative = cell killing, hits mostly cytotoxic. 1.5% of 130,000 active. H1299-p53A138V viability at 39C, ATP luminescence, 24 h; note: nearly all actives have a fitted effect of over 55% in size
HPGD block: blocks human HPGD enzyme activity; 4.3% of 150,000 active; purified HPGD, NADH fluorescence kinetic, PGE2 substrate; P15428; Potency, µM, for the others: at the top dose activity change, negative = inhibition, usual class: inhibitors; active = well fitted inhibition curve with a large enough effect, not every such curve was filed as active; inconclusive = small, poorly fitted or top-dose-only effect, or another doubt; inactive = no such curve, though single readings can be large or run the other way
Target sequence (P15428 whole entry, looked up): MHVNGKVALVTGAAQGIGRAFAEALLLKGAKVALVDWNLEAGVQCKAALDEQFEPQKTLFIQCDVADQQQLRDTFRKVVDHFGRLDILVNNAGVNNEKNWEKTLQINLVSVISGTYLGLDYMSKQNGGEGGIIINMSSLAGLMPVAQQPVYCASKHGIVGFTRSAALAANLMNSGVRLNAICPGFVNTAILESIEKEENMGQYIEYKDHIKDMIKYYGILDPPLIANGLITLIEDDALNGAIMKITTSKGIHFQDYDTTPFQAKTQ
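20 nM HPGD preincubated 15 min at room temperature with compound in 50 mM Tris-HCl pH 8, 0.01% Tween 20. Started with 1 mM NAD+ and 30 uM prostaglandin E2; NADH fluorescence (360/450 nm) read 5 times over 30-s intervals, last minus first.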
* marks the source's active call; other numbers are inactive results; ? = inconclusive; / = no result shown; [ ] = remark or other dose. Unless noted, calls come from the whole dose curve; as a rule, active = well fitted curve in the direction sought with a large enough effect; inconclusive = small, poorly fitted or top-dose-only effect, or another doubt; inactive = no such curve, though single readings can be large; an effect the other way counts as inactive or inconclusive. Unless noted, % is set by controls: 0 for no effect and ±100 for the full control effect; potency is the fitted concentration of half-maximal effect.

SMILES	12-hLO inh	p53ts 32C tox	p53ts 39C kill	HPGD block
COC(=O)c1ccccc1S(=O)(=O)N1CCc2nc(COc3ccccc3)c3c(c2C1)CO[C@@H](C)C3	3%[11.4 µM]	/	/	-1%
CCOC(=O)C1CCN(c2c(NCc3ccc(C(=O)NCCOC)cc3)c(=O)c2=O)CC1	-3%	-11%	-9%	3.5µM*
CCCCN(C)CCCNC(=O)Cn1ncc2c3ccccc3n(Cc3cc(C)ccc3C)c2c1=O	/	-6%	2.5µM*	/
Clc1ccccc1-c1nnc2sc(-c3ccncc3)nn12	-2%	16%	-1%	-17%
COc1ccc(C2=Nn3c(nnc3-c3ccco3)SC2)cc1	11%	/	/	-26%
O=C(Nc1ccc(N2CCCCC2)cc1)c1ccc(F)cc1	-3%	7.9µM*	?	-3%
CC(C)(C)C1=Nn2c(nnc2-c2n[nH]c3c2CCC3)SC1	5%	3%	9%	16µM*
C=CCSc1nc2c(c(=O)[nH]c(=O)n2C)n1Cc1ccc(C)cc1	2%	2%	0%	25µM*
COc1ccc2nc(NS(=O)(=O)c3ccc(NC(C)=O)cc3)sc2c1	-3%	10%	-1%	28µM*
COc1ccc(-c2nnc3sc(C4CCCCC4)nn23)cc1OC	-2%	6%	-3%	-27%
O=c1c2ccccc2sc2nc(C3CCCCC3)n(Cc3ccco3)c(=O)c12	?	3%	-9%	16µM*
O=C(/C=C/c1ccco1)Nc1ccc(C(=O)N2CCOCC2)cc1	0%	/	/	18µM*
CCOC(=O)c1sc(NC(=O)C2CC2)cc1C	-7%	13µM*	13µM*	-7%
O=C(Cn1c(=O)oc2cc(S(=O)(=O)N3CCCCC3)ccc21)NCc1ccc(Cl)cc1	/	-15%	-26%	/
COc1ccc(/C(=C\C(=O)O)c2nccc3cc(OC)c(OC)cc23)cc1OC	/	/	/	2%
COCCCNc1nc(=S)[nH]c2cc(OC)c(OC)cc12	-9%	1%	2%	14µM*
O=C(N/N=C/c1ccncc1)c1cc([N+](=O)[O-])cc([N+](=O)[O-])c1O	-28%	/	/	28µM*
Cc1ccc(C(=O)Oc2cc(-c3ccccc3)no2)cc1	3%	/	/	-4%
Oc1ccc(-c2cn3c(n2)SCC3)cc1O	-14%	/	/	2.2µM*
Cc1ccc(-n2c(N)c(C(=O)N3CCCCC3)sc2=S)cc1	-17%	3%	-6%	10µM*
Cc1cc(SCC(=O)c2cccs2)nc2ccccc12	15%	/	-26%	4.5µM*
O=C(N/N=C/c1cccc([N+](=O)[O-])c1)c1cnccn1	-4%	/	/	-6%
CCC(Sc1ccc2nnc(-c3ccc(OC)c(OC)c3)n2n1)C(=O)O (stereo not drawn)	-2%	-5%	-8%	14µM*
CCCCn1c(CN2CCOCC2)nc2c1c(=O)n(C)c(=O)n2C	4%	?	4µM*	-10%
COc1ccc(S(=O)(=O)Nc2nc3ccccc3s2)cc1	2%	/	/	-12%
SMILES	12-hLO inh	p53ts 32C tox	p53ts 39C kill	HPGD block
CCOC(=O)N1CCN(S(=O)(=O)c2ccc(OC)c(Cl)c2Cl)CC1	-1%	-4%	-1%	-18%
COc1cccc(NC(=O)CSc2nc3cc(OC)c(OC)cc3c3nc(-c4ccccc4)nn23)c1	/	6%	21%	/
Cc1ccccc1CSc1ccc(-c2cccs2)nn1	/	?	11µM*	/
Cc1cccc(C)c1OCCCn1c(CCNC(=O)C2CCCCC2)nc2ccccc21	/	?	16µM*	/
COC(=O)[C@@H]1CC2=CC(=O)CC[C@]2(C)[C@@]23O[C@@H]2C[C@@]2(C)[C@H](CC[C@@]24CCC(=O)O4)[C@@H]13	-2%[0.00818 µM]	/	/	-13%
COc1cccc(C(=O)COC(=O)C(C)N2C(=O)c3ccccc3C2=O)c1 (stereo not drawn)	-5%	-3%	11%	-17%
COc1ccc(NC(=O)c2cc(Cl)ccc2Cl)c([N+](=O)[O-])c1	-5%	/	/	-12%
Cc1nn(CC(=O)N2CCN(c3ccccc3)CC2)c(=O)c2cc3sccc3n12	/	4%	-1%	/
COc1ccc(C(=O)Nc2nc(-c3nnn(-c4ccc(F)cc4F)c3C)ns2)cc1	/	-14%	?	/
Cc1ccc(/C=C/C(=O)NC2CCCCCCC2)o1	0%	/	/	3.5µM*
C=CCn1c(SCc2ccccc2C#N)nnc1-c1cc(Br)ccc1O	-5%	8%	-9%	14µM*
Cc1ccc(-c2nc3cc(C(C)C)ccc3o2)cc1NC(=O)c1cc([N+](=O)[O-])ccc1N1CCOCC1	/	-24%	-24%	/
COc1ccccc1/C=C/c1nc(C#N)c(N2CCCCCC2)o1	/	-5%	-1%	/
CC1CCCCN1C(=O)c1cc(F)c(F)cc1Cl (stereo not drawn)	3%	5%	6%	20µM*
CCOC(=O)CC(=O)CSc1nc2c(sc(=S)n2-c2ccccc2)c(=O)[nH]1	-13%	4%	7%	/
Cc1ccc(N=C2NC(=O)/C(=C/C=C/c3ccco3)S2)cc1	-29%	/	/	-23%
Cc1ccccc1N=Cc1cccc(O)c1O	-27%	/	/	-7%
Nc1ncnc2c1ncn2[C@@H]1O[C@@H](CO)[C@H](O)[C@H]1O	3%[25.6 µM]	11%[20.6 µM]	12%[20.6 µM]	-4%
COc1ccc(C2C(=O)c3ccccc3C2=Nc2ccc(Br)cc2)cc1 (stereo not drawn)	6%	/	/	7.1µM*
Cc1sc2ncnc(SCC#N)c2c1C	-12%	-1%	-3%	-5%
CCCNC(=O)c1ccc(C2SCC(=O)N2Cc2ccccc2)cc1 (stereo not drawn)	3%	/	/	3.2µM*
COc1cccc(NC(=O)c2oc3ccccc3c2NC(=O)c2ccc3c(c2)OCO3)c1	-2%	10µM*	10µM*	?
Cc1ccc(NC(=O)C2=CC(c3ccc4c(c3)OCO4)=NS(=O)(=O)N2C)cc1	/	-2%	3%	/
COc1ncc2ncc(=O)n(C3CC3)c2n1	/	14%	10%	/
COc1ccc(-c2noc(CSCC(=O)Nc3ccc(C)cc3Br)n2)cc1OC	/	0%	/	/
SMILES	12-hLO inh	p53ts 32C tox	p53ts 39C kill	HPGD block
O=C(c1ccccc1)N1CCN(c2ncnc3c2cnn3-c2ccccc2)CC1	2%	/	/	-8%
Cc1ccc(N2CC(c3nc4ccccc4n3CCC3CCCCC3)CC2=O)cc1 (stereo not drawn)	/	8%	-3%	/
CCOc1cc(/C=C2\N=C(SCC)SC2=O)cc([N+](=O)[O-])c1OC(C)=O	-18%	/	/	13µM*
S=c1[nH]nc(-c2cccnc2)n1Cc1ccccc1	20%	3%	-3%	-27%
CC(=O)Nc1ccc(S(=O)(=O)Nc2cccc(-c3ccc(N4CCC(C)CC4)nn3)c2)cc1	/	2.5µM*	3.5µM*	/
CC(=O)Oc1ccc2c(c1)CCC1C2CC[C@]2(C)C(OC(C)=O)CCC12 (stereo partly drawn)	-14%	?	25µM*	-14%
N#C/C(=N\Nc1ccccc1Cl)C(=O)c1ccccc1	2%	/	/	28µM*
O=C(NCC1CCCO1)c1cc(-c2ccccc2)on1 (stereo not drawn)	-2%	6%	5%	?
CC(C)CNC(=O)c1ccc(NC(=O)c2cccs2)cc1	-1%	/	/	18µM*
COc1ncc2nc(C)c(=O)n(CCc3ccccc3)c2n1	/	7%	-4%	/
